Data taken from PubChem BioAssay (NCATS).
Inconclusive results are not listed. A number with no mark means an inactive call. Active and inactive are the calls of the source. Calls come from the whole dose curve; as a rule, active = well fitted inhibition curve with a large enough effect; inconclusive = small, poorly fitted or top-dose-only effect; inactive = no such curve, though single readings can be large or run the other way. Residues, ends and D or L forms follow the SMILES beside them. *: point of attachment. Cbz = O=C(OCc1ccccc1)*

target: Endonuclease 4 (Escherichia coli (strain K12)) (UniProt P0A6C1); assay: Counterscreen for APE1 Inhibitors: qHTS Validation Assay for Inhibitors of Endonuclease IV (AID 1708); conditions: E. coli endonuclease IV, DNA cleavage fluorescence; series mostly up to 57.1 µM; activity change, negative = inhibition: at the top concentration
Excerpt: Assay Provider: David M. Wilson, III, National Institute on Aging, NIH
Screening Center PI: Austin, C.P.
Screening Center: NIH Chemical Genomics Center [NCGC]
Escherichia coli endonuclease IV (Endo IV) is the key member of the AP endonuclease superfamily that catalyzes the cleavage of damaged DNA backbone immediately 5' of an AP site. E. coli EndoIV has the same functional activities as human APE1 but has no sequence or structural homology to the human protein. Herein, we utilize E. coli EndoIV to counter screen compound libraries as part of a high-throughput campaign for APE1 inhibitor identification. A concentration-response screen of the LOPAC1280 collection was performed under experimental conditions identical to those used in the APE1 screen.
Inhibition of APE1 activity was screened by utilizing double-stranded short substrate containing tetrahydrofuran (THF) abasic site labeled with rhodamine-type fluorophore (TAMRA) at the 5'-end and with non-fluorescent Black Hole Quencher-2 (BHQ-2) at the opposing 3'-end. An increase in the fluorescence intensity due to incision of the abasic site by APE1 was used to measure the enzyme activity.
Buffer: 50 mM Tris-HCl (pH 7.5) containing 50mM NaCl, 2 mM MgCl2, 1 mM DTT and 0.01% Tween-20.
Buffer in columns 3 and 4 as negative control (no enzyme).
Substrate: 50 nM final concentration of TAMRA/BHQ-2 substrate dispensed throughout the plate.
Enzyme: 2 nM E. coli EndoIV final concentration in columns 1, 2, 5-48. Column 1 is neutral (100% activity).
Control: Pintool transfer of control inhibitor NSC-13755 to column 2 of all assay plates. Two-fold, 16 pt dilution in duplicate to produce final concentrations in the 5.75 uM - 0.175 nM range.
Three uL of enzyme were dispensed to 1536-well Greiner black solid bottom plates. Compounds (23 nL) were transferred via Kalypsys pintool. The plates were incubated for 15 min at room temperature, and then 1 uL of substrate solution was added to start the reaction. The plates were immediately transferred into ViewLux High-throughput CCD imager (Perkin-Elmer) in order to measure the reaction progress in kinetic mode (three reads every 60 seconds) using 525 nm excitation and 598 nm emission fluorescence protocol. The fluorescence intensity difference between the third and the first time points was used to compute reaction progress.
% is set by controls: 0 for no effect and ±100 for the full control effect.

SMILES	activity change, negative = inhibition [%]	Potency
O=[N+]([O-])c1cccc2c(Br)[nH]nc12	1.04	
O=C(O)C1=CCCN(CCON=C(c2ccccc2)c2ccccc2)C1	23.1	
CCCCCCN(CCCCCC)C(=O)Cc1c(-c2ccc(F)cc2)[nH]c2ccccc12	-8.84	
c1ccc2nc(C3=NCCN3)ccc2c1	-6.59	
CC(C)[C@H](NC(=O)OCc1ccccc1)C(=O)N[C@H](C=O)Cc1ccccc1 (Cbz-Val-Phe-aldehyde)	-5.22	
NC(N)=N[C@@H](CCC(=O)O)C(=O)O	-7.39	
NCC(O)C1CCCCCCC1 (stereo not given)	-3.69	
NS(=O)(=O)c1cccc2c1c([N+](=O)[O-])cc1nc(O)c(O)nc12	-12.5	
OCC1NCC(O)C(O)C1O (stereo not given)	-5.06	
O=C(O)/C=C/c1ccc(O)c(O)c1	51.5	
O=c1[nH]c(=O)c2nc3ccccc3nc2[nH]1	-8.67	
CC(=O)/C(C)=N/O	-8.59	
C=CC[C@H](N)C(=O)O	0.321	
N=C(N)SCCc1cnc[nH]1	-8.03	
C[C@H](NC(=O)/C(C#N)=C/c1ccc(O)c(O)c1)c1ccccc1	89.2	
CCN1C(=O)C=CC1=O	1.37	
CC(C)(C)NCC(O)COc1cccc2[nH]c(=O)[nH]c12 (stereo not given)	0.964	
O=C(O)Cc1ccc(O)c(O)c1	24.6	
Nc1ccc(CCNc2ncnc3c2ncn3C2OC(CO)C(O)C2O)cc1 (stereo not given)	-11.8	
Cc1ccc([N+](=O)[O-])cc1S(=O)(=O)N(C)C		inactive

SMILES	activity change, negative = inhibition [%]	Potency
CC1=C(/C=C/C(C)=C/C=C/C(C)=C\C(=O)O)C(C)(C)CCC1	-7.71	
N[C@H](C(=O)O)[C@H]1C[C@@H]1C(=O)O	-3.69	
O=c1onc2cnc3ccccc3n12	-9.88	
Cc1nc(N=Nc2ccc(S(=O)(=O)O)cc2S(=O)(=O)O)c(COP(=O)(O)O)c(C=O)c1O	-10.4	
CC(/C=C/c1cccc(Oc2ccc(F)cc2)c1)N(O)C(N)=O (stereo not given)	-7.71	
N[C@@H](Cc1ccc(O)c(I)c1)C(=O)O	-12.4	
CSC(=N)N	-5.54	
NC1(C(=O)O)CC1	-2.33	
NC(=O)CC[C@H](N)C(=O)O	-7.39	
COCc1nc2c([nH]1)c(=O)n(C)c(=O)n2CC(C)C	-2.33	
S=C(S)N1CCCC1	-1.12	
NCC(O)c1ccc(O)c(O)c1 (stereo not given)	18.8	
CCCCCCCCCC[Si](C)(C)CCC(=O)NC(Cc1ccc(C)cc1)c1ccccc1 (stereo not given)	-9.56	
C=CCn1c(=O)c2c(nc(-c3ccc(S(=O)(=O)O)cc3)n2C)n(C)c1=O	-7.23	
NCCS(=O)O	-3.94	
N#CC(C#N)=C(N)/C(C#N)=C/c1ccc(O)cc1	-1.29	
CC(N)(Cc1ccc(O)c(O)c1)C(=O)O (stereo not given)	8.27	
O=c1cc(O)cc(/C=C/c2ccc(O)c(O)c2)o1	102	
CC[C@@H]1Cc2cc(O)ccc2C2=C1c1ccc(O)cc1C[C@H]2CC	-8.84	
COC(=O)C(N)Cc1ccc(Cl)cc1 (stereo not given)	-3.13	
